Sampled rows, rich in hits. Any-hit rate of the full collection: about 3.3%.
Sm TGR block: inhibitors of Schistosoma mansoni thioredoxin glutathione reductase; Q962Y6; purified TGR, DTNB reduction, TNB absorbance 405 nm; Potency, µM (top dose mostly 114 µM), actives largely listed as inhibitors; 360,000 tested, 3% active; note: nearly all actives have a fitted effect of over 60% in size
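Kinetic colorimetric format: TGR-catalysed, NADPH-driven DTNB reduction monitored via TNB absorbance. Enzyme dispensed at 20 nM; compound exposure 15 min at room temperature before reaction start.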
AmpC no deterg: blocks E. coli AmpC beta-lactamase in detergent-free assay; P00811; AmpC nitrocefin hydrolysis, absorbance 480 nm, 0.0001% Triton; Potency, µM (titrated, usually from 57.1 µM), actives largely listed as inhibitors; 330,000 tested, 0.52% active; note: nearly all actives have a fitted effect of over 20% in size
Target sequence (P00811 whole entry, looked up): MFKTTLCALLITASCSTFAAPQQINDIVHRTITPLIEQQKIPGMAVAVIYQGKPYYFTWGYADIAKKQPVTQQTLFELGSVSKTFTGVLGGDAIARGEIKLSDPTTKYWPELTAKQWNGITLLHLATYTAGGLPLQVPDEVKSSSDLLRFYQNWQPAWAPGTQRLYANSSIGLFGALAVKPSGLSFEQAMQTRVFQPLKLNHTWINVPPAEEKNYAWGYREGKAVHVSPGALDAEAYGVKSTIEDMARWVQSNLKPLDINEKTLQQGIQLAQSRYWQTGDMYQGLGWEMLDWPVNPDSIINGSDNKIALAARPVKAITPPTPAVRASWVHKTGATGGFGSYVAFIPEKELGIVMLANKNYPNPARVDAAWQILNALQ
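20 mM phosphate pH 7.0 + 0.01% (detergent screen) or 0.0001% Triton X-100; 5.3 nM AmpC reagent; cpd preinc 15 min RT; nitrocefin (800 uM stock) to start; A480 q20 s × 4 min; Activity was normalised to no-enzyme and no-compound control wells.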
AmpC inh detg: blocks E. coli AmpC beta-lactamase in detergent assay. P00811. AmpC hydrolysis of nitrocefin, absorbance 480 nm, 0.01% Triton. Potency, µM (series often up to 114 µM), actives largely listed as inhibitors. 370,000 tested, 0.041% active. AID 485294; note: nearly all actives have a fitted effect of over 25% in size
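AmpC (5.3 nM in the dispensed reagent) in 20 mM phosphate pH 7.0 with 0.01% (detergent screen) or 0.0001% Triton X-100 was preincubated with compounds for 15 min at room temperature. Nitrocefin was then added from an 800 uM solution, and hydrolysis was followed at 480 nm.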
Large screens that a line does not name were inactive. Calls come from the whole dose curve; as a rule, active = well fitted curve in the direction sought with a large enough effect; inconclusive = small, poorly fitted or top-dose-only effect, or another doubt; inactive = no such curve, though single readings can be large; an effect the other way counts as inactive or inconclusive.

Cc1ccc(C(=O)c2cn(Cc3cc(C)ccc3C)c3nc(C)ccc3c2=O)cc1	none (no result: AmpC no deterg)
O=C(CSc1ncc2c(n1)-c1ccccc1N(Cc1ccc(F)cc1)S2(=O)=O)NCc1ccccc1	none (no result: AmpC no deterg)
COc1ccc(CCNC(=O)CS(=O)Cc2nc(-c3ccccc3Cl)oc2C)cc1OC (stereo not drawn)	Sm TGR block 56µM
CC(C)c1ccc(NC(=O)CSC2=Nc3ccccc3C3=NC(CC(=O)NC4CCCCC4)C(=O)N23)cc1 (stereo not drawn)	none (no result: AmpC no deterg)
O=C(CCN1CCc2ccccc2C(c2ccccc2)C1)c1ccc2c(c1)OCCO2 (stereo not drawn)	Sm TGR block 0.56µM
CCC(=O)/C=C1/Sc2ccccc2N1CC	AmpC inh detg inconclusive
O=C(O)C1C(=O)NCC1c1ccccc1 (stereo not drawn)	AmpC inh detg inconclusive
Cc1ccn2c(C(=O)CSc3ccc(Cl)cc3)c(C)nc2c1	AmpC no deterg 0.316µM
CC(=O)N1c2ccc(S(=O)(=O)N3CCN(c4cc(Cl)ccc4C)CC3)cc2CC1C (stereo not drawn)	none (no result: AmpC no deterg)
COc1ccc(NC(=O)c2ccc(Cl)nc2)cc1S(=O)(=O)N1CCOCC1	AmpC inh detg inconclusive
COc1ccc(S(=O)(=O)NCCc2csc3nc(-c4ccc(OC)c(OC)c4)nn23)cc1C	none (no result: AmpC no deterg)
O=C(CSc1nc2c(c(=O)[nH]1)CN(Cc1ccc3c(c1)OCO3)CC2)Nc1cccc(Cl)c1	none (no result: AmpC no deterg)
O=c1c(N2CCc3ccccc3C2)csc2ccccc12	none (no result: AmpC no deterg)
CC1(C)Cc2nc3sc4c(=O)n(CC(=O)NCc5ccccc5)cnc4c3cc2CO1	none
CCC(=O)N1CCc2cc(S(=O)(=O)NC(CC(C)C)C(=O)Nc3cc(C)ccc3OC)ccc21 (stereo not drawn)	none (no result: AmpC no deterg)
CN(C(=O)c1ccc2c(c1)N(Cc1ccc(F)cc1)C(=O)c1ccccc1S2(=O)=O)C1CCCCC1	none (no result: AmpC no deterg)
COc1cc(C=C2C(=O)c3ccccc3C2=O)ccc1O	none
O=C(NCc1ccc(F)cc1)c1ccc(CS(=O)Cc2ccc(Cl)cc2)o1 (stereo not drawn)	Sm TGR block inconclusive (no result: AmpC no deterg)
COc1ccc(OC)c(NC(=O)c2cc3c(=O)n4cccc(C)c4nc3n2C)c1	none (no result: AmpC no deterg)
Cc1ccc(Cn2c(C(=O)Nc3ccc(Cl)cc3)cc3sccc32)cc1	none (no result: AmpC no deterg)
Cc1ccccc1OCc1ccc(C(=O)N2CC(C)OC(C)C2)o1 (stereo not drawn)	none
CCOC(=O)/C(C#N)=C\c1ccc(CC)s1	none
O=C1Nc2cc(C(=O)N3CCC4(CC3)OCCO4)ccc2NC1CSCc1cccc(F)c1 (stereo not drawn)	Sm TGR block 50.1µM
CN=c1scc(-c2ccc(F)cc2)n1/N=C/c1ccc(O)c(O)c1	Sm TGR block 11µM
Cc1c(CNCCCc2ccccc2)c(C(=O)O)c(C)n1Cc1cccc(Cl)c1	none (no result: AmpC no deterg)
C[C@H](NC(=O)[C@@H]1Cc2ccccc2CN1C(=O)OC(C)(C)C)C(=O)NCc1ccco1	Sm TGR block 40µM
CCOC(=O)c1cc2c(=O)n3ccccc3nc2n(Cc2ccco2)c1=NC(=O)c1c(F)cccc1Cl	Sm TGR block 4µM (no result: AmpC no deterg)
O=C(c1ccco1)N1CCN(c2cc(=O)n(-c3ccc(Cl)cc3)c(=O)[nH]2)CC1	AmpC no deterg 45µM, AmpC inh detg inconclusive
CCOC(=O)c1cc2c(=O)n3ccccc3nc2n(Cc2ccco2)c1=NC(=O)c1ccccc1Br	Sm TGR block 1.6µM (no result: AmpC no deterg)
CCOc1ccc(C(=O)CC(C(=O)O)N2CCCCC2)cc1 (stereo not drawn)	Sm TGR block 6.31µM, AmpC inh detg inconclusive
CCCn1c(=O)c2sccc2n2c(CCCC(=O)N3CCN(c4ccccc4OC)CC3)nnc12	none (no result: AmpC no deterg)
COc1ccc(C(=O)NCCc2nc3ccccc3[nH]2)cc1	none (no result: AmpC no deterg)
O=C(CCCCCNC(=O)c1ccccc1)C[N+](=O)[O-]	none
CCOC(=O)c1ccccc1NC(=O)CN1C(=O)CC(c2ccco2)Sc2ccccc21 (stereo not drawn)	none (no result: AmpC no deterg)
CCCc1cc(SCC(=O)Nc2c(C)n(C)n(-c3ccccc3)c2=O)n2c(nc3ccccc32)c1C#N	Sm TGR block 1.8µM
Cc1cccc(N2C(=O)CC(N3CCN(C(=O)c4ccccc4)CC3)C2=O)c1 (stereo not drawn)	Sm TGR block inconclusive
COc1ccc(NC(=O)C(C)n2c(C)c3cnn(-c4ccccc4)c(=O)c3c2C)cc1Cl (stereo not drawn)	none (no result: AmpC no deterg)
CC1=C(C(=O)Nc2ccc(C)cc2C)C(c2cccs2)n2nc(SCc3cccc(C)c3)nc2N1 (stereo not drawn)	none (no result: AmpC no deterg)
COc1ccc(S(=O)(=O)NCCS(=O)(=O)N2CCN(c3ccccc3)CC2)cc1C	none (no result: AmpC no deterg)
CN(C)c1ccc(-c2nc3ccccn3c2Nc2ccc3c(c2)OCCO3)cc1	AmpC inh detg inconclusive (no result: AmpC no deterg)
C#CCOCCOCCOCCNc1nc(N2CCN(C(=O)[C@H]([C@@H](C)CC)n3cc([C@@H](N)CC(C)C)nn3)CC2)nc(N2CCN(C(=O)[C@H]([C@@H](C)CC)n3cc([C@@H](N)CC(C)C)nn3)CC2)n1	Sm TGR block 28µM
O=C(CC1C(=O)NCCN1Cc1cccc(C(F)(F)F)c1)NC1CCCCCC1 (stereo not drawn)	Sm TGR block 22µM
Cc1ccc(-c2ccc(=O)n(CC(=O)NC(C)c3ccccc3)n2)cc1 (stereo not drawn)	none (no result: AmpC no deterg)
Cc1ccc(NC(=O)CCC(=O)OCC(=O)c2ccc(Oc3ccc([N+](=O)[O-])cc3)cc2)cc1C	none
CCC(C)NC(=O)CCc1c(C)nc2cc(-c3ccc(OC)cc3OC)nn2c1C (stereo not drawn)	none (no result: AmpC no deterg)
CC1CCC(NC(=O)C2COc3ccccc3O2)CC1 (stereo not drawn)	Sm TGR block inconclusive
Cc1cc(NC(=O)c2ccccc2F)on1	none
CCOc1ccc(NC(=O)Cn2c(=O)n(CCc3ccccc3)c(=O)c3c4c(sc32)CN(C(C)=O)CC4)cc1	none (no result: AmpC no deterg)
Oc1ccccc1-c1cc(-c2ccco2)[nH]n1	Sm TGR block inconclusive, AmpC no deterg inconclusive
Cc1cccc(NC(=O)C2C3CCC4C(CCC32)C4(Cl)Cl)c1 (stereo not drawn)	AmpC no deterg 32µM
O=C(CC1OC(=O)c2ccccc21)Nc1cccc(S(=O)(=O)N2CCCCCC2)c1 (stereo not drawn)	AmpC no deterg inconclusive
Cc1ccc2cc(CN(Cc3nnnn3Cc3ccco3)CC3CCCO3)c(=O)[nH]c2c1C (stereo not drawn)	Sm TGR block 18µM
COc1ccc(C(=O)N2CCCC(Nc3ccc(F)cc3)C2)cc1F (stereo not drawn)	AmpC inh detg inconclusive
Cc1ccc(S(=O)(=O)CCC(=O)Oc2ccc(-c3nnco3)cc2)cc1	Sm TGR block 20µM
Cc1cccc(N2CCN(C(=O)CCS(=O)(=O)c3ccc4c(c3)CC(=O)N4C)CC2C)c1 (stereo not drawn)	Sm TGR block 13µM (no result: AmpC no deterg)
CC(C)c1ccc(NC(=O)CN2C=NS(=O)(=O)c3ccccc32)cc1	none (no result: AmpC no deterg)
Cc1oc2c(c1C(=O)Nc1ccccc1Br)C1=NCCN1C=N2	none (no result: AmpC no deterg)
OC(COc1cccc2ccccc12)CN1CCN(c2ccccc2)CC1 (stereo not drawn)	none
CCOC(=O)CCc1c(C)nc(-n2[nH]c(C)c(CCO)c2=O)[nH]c1=O	Sm TGR block 16µM
CCN(c1ccccc1)S(=O)(=O)c1ccc(F)c(C(=O)Nc2ccc(C)cc2)c1	none (no result: AmpC no deterg)
CC(=O)c1cccc(NC(=O)c2noc3c2CCCC3)c1	none (no result: AmpC no deterg)
CCn1c(SCC(=O)N/N=C/C=C/c2ccco2)nnc1-c1ccc(OC)cc1	Sm TGR block 32µM
CS(=O)(=O)n1nc(OC(=O)c2cc(Br)ccc2Cl)cc1N	Sm TGR block 5µM
CCOC(=O)C1=C(C)OC(N)=C(C#N)C1c1cccs1 (stereo not drawn)	Sm TGR block inconclusive
COc1cc2c(cc1NC(=S)NC(=O)/C=C/c1ccco1)oc1ccccc12	AmpC inh detg inconclusive
COc1ccc(-c2cn3nc(N4CCC(C(=O)Nc5cc(Cl)ccc5C)CC4)sc3n2)cc1	none (no result: AmpC no deterg)
O=C(c1cc2ccccc2oc1=O)N1CCN(c2ccc(N3CCOCC3)nn2)CC1	AmpC no deterg 0.14µM, AmpC inh detg inconclusive
COc1cccc(NC(=O)C2CC2)c1	none
CCn1c(C(=O)Nc2ccc(C)cc2C)cc2sc(Cl)cc21	none (no result: AmpC no deterg)

Screening results as filed in PubChem.
